PNC assembly inh – inhibitors of perinucleolar compartment assembly. PC3M PTB-GFP, PNC prevalence imaging, 16 h; stronger effect = lower value. activity change (PNC), negative = inhibition, % at 10 µM. actives 3.1% (n = 140,000). AID 2417;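 active means readout at or below -70, meaning at least 70% loss of cells showing the perinucleolar compartment, a nuclear body marking cancer cells; inconclusive means readout between -30 and a set limit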;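 further: plate controls were DMSO wells for no effect and camptothecin positive control wells for full effect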
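Compounds are pinned in duplicate onto adhered PC3M cells stably expressing GFP-tagged PTB and incubated 16 h at 37 C. Cells are then fixed, nuclei stained with Hoechst, and PNC-positive cells counted.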
NPSR antag – blocks cAMP signaling of the human neuropeptide S receptor. Q6W5P4. CHO-NPSR cells, cAMP TR-FRET, antagonist mode. Potency, µM (series often up to 38.3 µM), inactives show at the top dose activity change, negative = inhibition, most hits filed as inhibitors. actives 1% (n = 220,000). AID 1461; further: potency means the concentration at half of the fitted maximal effect; nearly all actives have a fitted effect of over 50% in size
Tau fibril ThT – blocks human tau fibril formation measured by thioflavin T; P10636; recombinant tau K18 P301L, heparin-induced fibrillization, ThT fluorescence; Potency, µM (titrated, usually from 57.4 µM), for inactives: at the top dose activity, negative = inhibition, actives largely listed as inhibitors; actives 2.1% (n = 270,000); AID 1460; further: potency means the concentration at half of the fitted maximal effect; nearly all actives have a fitted effect of over 55% in size
Target sequence (P10636 561-689 P618L limits assumed): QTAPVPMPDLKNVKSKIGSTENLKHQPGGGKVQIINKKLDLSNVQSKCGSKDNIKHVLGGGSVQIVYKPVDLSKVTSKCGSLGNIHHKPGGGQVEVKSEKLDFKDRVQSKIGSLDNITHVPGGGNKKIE
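ThT emission at 510 nm, taken 1 hr after adding 30 uM dye, quantifies aggregates formed when 20 uM heparin acts on human tau K18 P301L for 6 hr at 37 C.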
Tau FP inhib – blocks human tau fibril formation measured by polarization | P10636 | K18 P301L tau heparin fibrillization, Alexa594 FP, 6 h | Potency, µM (highest dose often 57.7 µM), without a hit: at the highest dose activity, negative = inhibition, hits mostly inhibitors | actives 0.39% (n = 280,000) | AID 1468; further: potency means the concentration at half of the fitted maximal effect; nearly all actives have a fitted effect of over 55% in size
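Compound effects on tau fibrillization are measured by Alexa 594 fluorescence polarization (ex 555, em 632 nm). K18 P301L tau is used at 15 uM with 0.24 uM labeled tracer, and 20 uM heparin induces aggregation over 6 hr at 37 C.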
Tau fluor counter – counter-screen for tau fibril formation inhibitors; tau K18 P301L (four-repeat tau fragment) Alexa594 fluorescence, heparin fibrillization; Potency, µM (titrated, usually from 57.7 µM), for the others: at the top dose activity change, negative = decrease; actives 0.93% (n = 280,000); AID 1463; further: potency means the concentration at half of the fitted maximal effect; nearly all actives have a fitted effect of over 55% in size
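Human K18 P301L tau (15 uM unlabeled plus 0.24 uM Alexa 594-labeled, final) in 100 mM sodium acetate pH 7 was mixed with compound and 20 uM heparin and incubated 6 hr at 37 C.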
JMJD2E inh – JMJD2E (human) inhibition; Potency, µM (doses to about 57.1 µM), without a hit: at the highest dose activity change, negative = inhibition, actives largely listed as inhibitors; B2RXH2; AID 2147; actives 1.6% (n = 230,000); JMJD2E catalytic domain, FDH-coupled NADH fluorescence (FDH is formaldehyde dehydrogenase);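 further: potency means the concentration at half of the fitted maximal effect; 0% = wells with enzyme and -100% = buffer wells without enzyme; nearly all actives have a fitted effect of over 50% in size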
Target sequence (B2RXH2 1-337 limits assumed): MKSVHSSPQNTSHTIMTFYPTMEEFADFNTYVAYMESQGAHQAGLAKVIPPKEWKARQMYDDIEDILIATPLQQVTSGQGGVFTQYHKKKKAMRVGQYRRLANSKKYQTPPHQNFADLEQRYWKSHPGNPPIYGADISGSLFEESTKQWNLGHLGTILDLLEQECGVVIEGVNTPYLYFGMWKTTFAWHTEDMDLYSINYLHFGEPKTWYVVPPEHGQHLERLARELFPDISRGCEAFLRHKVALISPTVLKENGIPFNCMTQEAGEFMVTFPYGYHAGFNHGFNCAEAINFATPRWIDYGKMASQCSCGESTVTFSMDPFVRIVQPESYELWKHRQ
* = called active by the depositor; [ ] = remark or other dose. Shown are actives, neighbours in structure and some others; about 5.1% of the full set was active somewhere. Unless noted, the call rests on the fitted dose curve; in most records, active means well fitted curve in the direction sought with a large enough effect; inconclusive means small, poorly fitted or top-dose-only effect, or another doubt; inactive means no such curve, though single readings can be large; an effect the other way counts as inactive or inconclusive. Unless noted, on the % scale 0 is the no-effect control and ±100 the full control effect.

Screening CCC1CN(C(=O)Nc2ccccc2C(F)(F)F)c2ccccc2O1 (stereo not given) returned Tau fibril ThT -14%, Tau FP inhib -7% and Tau fluor counter -30%.
COc1ccc(CN2CCC(N(CCc3ccccc3)Cc3ccccc3)CC2)c(OC)c1 was read as NPSR antag 7.9µM*, Tau fibril ThT -11%, Tau FP inhib -12%, Tau fluor counter -12% and JMJD2E inh 28µM*.
For Cc1ccc(C(=O)N/C(=C\c2ccc(F)cc2)C(=O)NCc2ccncc2)cc1 the results were PNC assembly inh -119*, NPSR antag 17%, Tau fibril ThT -1%, Tau FP inhib -3%, Tau fluor counter -8% and JMJD2E inh -2%.
Screening CCOC(=O)c1cccc(NC(=O)Cn2ncc3c(=O)oc4ccccc4c32)c1 returned Tau fibril ThT 8%, Tau FP inhib 3% and Tau fluor counter -4%.
Screening COc1ccccc1CCNC(=O)c1cc2c(=O)n3cccc(C)c3nc2n1C returned Tau fibril ThT -1%, Tau FP inhib 1% and Tau fluor counter -3%.
`O=C(Nc1ccc(S(=O)(=O)NC2CCCCC2)cc1)c1ccc(Br)o1` gave PNC assembly inh inconclusive, NPSR antag -21%[46.1 µM], Tau fibril ThT 11%, Tau FP inhib -11%, Tau fluor counter -13% and JMJD2E inh -4%.
Cc1nc(NC(=O)c2ccccc2)sc1-c1csc(Nc2ccc(Cl)cc2Cl)n1 was read as PNC assembly inh -25, NPSR antag -13%[46.1 µM], Tau fibril ThT inconclusive, Tau FP inhib 7%, Tau fluor counter inconclusive and JMJD2E inh inconclusive.
CC1=C(C(=O)N2CCOCC2)C(c2ccc(O)cc2)NC(=S)N1 (stereo not given) was read as PNC assembly inh -2, NPSR antag 14%, Tau fibril ThT -7%, Tau FP inhib 0%, Tau fluor counter -4% and JMJD2E inh -24%.
Screening Cc1ccc(N(C)C(=O)Cn2nc(Cc3ccncc3)c3ccccc3c2=O)cc1C returned Tau fibril ThT -8%, Tau FP inhib -8% and Tau fluor counter -15%.
`c1ccc2c(-c3nn[nH]n3)cccc2c1` gave PNC assembly inh -17, NPSR antag 1%, Tau fibril ThT 1%, Tau FP inhib 6%, Tau fluor counter 0% and JMJD2E inh 0%.
COc1ccc(NC(=O)/C(C#N)=C/c2ccc(C)o2)cc1 was read as Tau fibril ThT inconclusive, Tau FP inhib -2% and Tau fluor counter -5%.
CC(=O)N/C(=C/c1ccc2c(c1)OCO2)C(=O)O was read as NPSR antag -7%, Tau fibril ThT 8%, Tau FP inhib 3%, Tau fluor counter 4% and JMJD2E inh inconclusive.
O=C1CNC(=S)N1CCc1ccc(O)c(O)c1 was read as NPSR antag 14%, Tau FP inhib -8%, Tau fluor counter -30% and JMJD2E inh 13µM*.
For COc1ccc(C(=O)Nc2ccc(OCC(F)(F)C(F)F)c(C(F)(F)F)c2)cc1OC the results were PNC assembly inh inconclusive, NPSR antag -2%[46.1 µM], Tau fibril ThT 1%, Tau FP inhib 22µM*, Tau fluor counter inconclusive and JMJD2E inh inconclusive.
For COc1ccc2c(c1)[N+](C)(C)C(C)(C)C=C2C the results were NPSR antag 7%, Tau fibril ThT -6%, Tau FP inhib 5%, Tau fluor counter -6% and JMJD2E inh 20µM*.
Screening CCc1nnc(NC(=O)c2cc(=O)c3cc(C)c(C)cc3o2)s1 returned Tau fibril ThT -12%, Tau FP inhib 2% and Tau fluor counter -3%.
CCn1c(Cc2cccc3ccccc23)nnc1SCC(=O)Nc1nccs1 was read as PNC assembly inh -100*, NPSR antag -10%[46.1 µM], Tau fibril ThT -8%, Tau FP inhib 5%, Tau fluor counter -3% and JMJD2E inh -11%.
For COCC(=O)NC1CCN(S(=O)(=O)c2ccc(C(=O)O)cc2)CC1 the results were PNC assembly inh -122*, NPSR antag 6%[46.1 µM], Tau fibril ThT -8%, Tau FP inhib -8%, Tau fluor counter -10% and JMJD2E inh -13%.
`CC(Cc1ccccc1)C(=O)Nc1ccccc1` (stereo not given) gave PNC assembly inh -28, NPSR antag 5%, Tau fibril ThT -7%, Tau FP inhib 0%, Tau fluor counter -11% and JMJD2E inh -2%.
C=CCCC(=O)Nc1nc(C)c(-c2csc(Nc3cc(Cl)ccc3OC)n2)s1 was read as PNC assembly inh inconclusive, NPSR antag -11%[46.1 µM], Tau fibril ThT inconclusive, Tau FP inhib 14%, Tau fluor counter 14µM*[quencher] and JMJD2E inh -5%.
For CC1CN(C(=O)N(C)C)CCN1C(=O)N(C)C (stereo not given) the results were PNC assembly inh -127*, NPSR antag -14%[46.1 µM], Tau fibril ThT -2%, Tau FP inhib 0%, Tau fluor counter -2% and JMJD2E inh -14%.
For O=C(CSc1nc(-c2ccccc2F)nc2nc[nH]c12)Nc1c(Cl)cc(Cl)cc1Cl the results were PNC assembly inh 7, NPSR antag 5µM*, Tau fibril ThT -7%, Tau FP inhib -10%, Tau fluor counter -12% and JMJD2E inh -1%.
For CN(C)C(=O)COC(=O)c1ccccc1Nc1ccc(SC(F)F)cc1 the results were PNC assembly inh -105*, NPSR antag 30%, Tau fibril ThT 3%, Tau FP inhib 2%, Tau fluor counter 2% and JMJD2E inh -6%.
Screening CCOc1ccc(/C=N/NC(=O)c2ccc(Cn3cc([N+](=O)[O-])cn3)o2)cc1 returned PNC assembly inh inconclusive, NPSR antag -24%[46.1 µM], Tau fibril ThT -22%, Tau FP inhib -6%, Tau fluor counter -10% and JMJD2E inh -4%.
For COc1ccc(NC(=O)CC2C(=O)N(c3ccccc3)C(=O)N2Cc2cccnc2)cc1 (stereo not given) the results were Tau fibril ThT 0%, Tau FP inhib 4% and Tau fluor counter -6%.
For CCN(CC)C(=O)c1sc2c(c1C)c(=O)n(-c1ccc(OC)cc1OC)c(=O)n2CC(=O)c1ccc(Cl)cc1 the results were Tau fibril ThT inconclusive, Tau FP inhib -2% and Tau fluor counter -2%.
For Cc1cc([N+](=O)[O-])nn1CCCC(=O)Nc1cc(Oc2ccccc2)cc([N+](=O)[O-])c1 the results were PNC assembly inh -8, NPSR antag -33%, Tau fibril ThT -10%, Tau FP inhib 11%, Tau fluor counter 10µM*[quencher] and JMJD2E inh 3%.
